hNpr1 antagonist: Natriuretic polypeptide receptor (hNpr1) antagonism - Primary qHTS; Atrial natriuretic peptide receptor 1 (Homo sapiens), P16066; Potency, µM (highest dose often 46.3 µM), usual class: inhibitors; 1.6% of 76,000 active; HEK293 hNpr1 GloSensor cGMP, ANP-stimulated luminescence; calls by dose curve; also: nearly all actives have a fitted effect of over 60% in size
Target sequence (P16066 whole entry, looked up): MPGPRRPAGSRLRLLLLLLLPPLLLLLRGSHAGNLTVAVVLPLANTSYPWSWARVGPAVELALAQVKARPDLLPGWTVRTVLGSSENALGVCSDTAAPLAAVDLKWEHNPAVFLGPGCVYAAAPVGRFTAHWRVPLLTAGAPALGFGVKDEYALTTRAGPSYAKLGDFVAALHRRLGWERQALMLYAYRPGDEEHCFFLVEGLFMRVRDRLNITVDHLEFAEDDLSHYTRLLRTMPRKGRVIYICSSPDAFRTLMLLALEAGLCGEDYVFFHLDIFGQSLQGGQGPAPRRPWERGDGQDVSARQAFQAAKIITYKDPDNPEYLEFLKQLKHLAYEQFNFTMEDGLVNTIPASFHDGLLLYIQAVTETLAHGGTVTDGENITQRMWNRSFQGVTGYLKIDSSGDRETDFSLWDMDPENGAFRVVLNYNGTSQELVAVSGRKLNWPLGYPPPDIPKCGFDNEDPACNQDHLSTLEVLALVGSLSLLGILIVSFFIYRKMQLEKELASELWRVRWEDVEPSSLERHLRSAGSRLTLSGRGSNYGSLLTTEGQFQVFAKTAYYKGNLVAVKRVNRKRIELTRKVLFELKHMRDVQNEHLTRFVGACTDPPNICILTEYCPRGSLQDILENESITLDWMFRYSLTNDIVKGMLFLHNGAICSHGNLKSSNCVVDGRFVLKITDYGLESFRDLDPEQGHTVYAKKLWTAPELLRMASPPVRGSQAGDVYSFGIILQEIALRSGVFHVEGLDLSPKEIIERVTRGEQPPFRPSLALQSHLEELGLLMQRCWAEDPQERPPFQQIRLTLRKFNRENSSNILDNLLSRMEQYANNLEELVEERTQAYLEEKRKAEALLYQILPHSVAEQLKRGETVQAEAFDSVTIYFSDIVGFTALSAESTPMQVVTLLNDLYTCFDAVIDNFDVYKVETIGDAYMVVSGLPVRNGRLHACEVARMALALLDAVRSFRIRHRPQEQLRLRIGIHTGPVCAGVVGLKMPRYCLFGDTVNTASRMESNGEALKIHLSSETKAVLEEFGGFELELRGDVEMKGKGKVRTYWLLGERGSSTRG
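Compound pre-incubated 30 min at room temperature on GloSensor-loaded HEK293 cells stably carrying hNpr1 and the pGS-40F cGMP biosensor. Stimulation uses hNppA at 0.1 nM final; luminescence is taken at baseline and 20 min post-agonist.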
FLuc inh: Firefly luciferase inhibition profiling of diverse chemical library using quantitative high-throughput screening. Luciferin 4-monooxygenase (Photinus pyralis), P08659. purified P. pyralis luciferase, luminescence, biochemical. Potency, µM (titrated, usually from 115 µM), actives largely listed as inhibitors. 2.5% of 76,000 active. AID 1347043, 2019; also: nearly all actives have a fitted effect of over 65% in size
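Luminescence read by CCD imager after adding enzyme (10nM final) to wells holding compound, titrated in qHTS. Substrates 10uM each D-luciferin and ATP; buffer 50mM Tris acetate pH 7.5, 10mM Mg acetate, Tween-20, BSA.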
HEK293 tox: Cytotoxic Profiling in HEK 293 Cell Line of Diverse Libraries Using Quantitative High-Throughput Screening; HEK 293 viability, ATP luminescence (CellTiter-Glo), 48-72 h; Potency, µM (titrated, usually from 115 µM), actives largely listed as inhibitors; 6.6% of 94,000 active; also: nearly all actives have a fitted effect of over 60% in size
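Viability of HEK 293 cells, plated at 250 cells/well, was judged by cellular ATP after compound treatment for 48 or 72 hr. Luminescence was imaged 10 min after CellTiter-Glo addition at room temperature.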
GPT2 inhibitor: Primary qHTS assay for inhibitors of Glutamate pyruvate transaminase 2 (GPT2) | 0.25% of 100,000 active | Potency, µM (titrated, usually from 57.7 µM), actives largely listed as inhibitors | Recombinant GPT2, coupled pyruvate oxidase/HRP Amplex Red fluorescence | AID 1671188, 2021 | Alanine aminotransferase 2 (Homo sapiens), Q8TD30; also: nearly all actives have a fitted effect of over 60% in size
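Recombinant GPT2 (10ng/uL) with 250uM a-KG and 2mM L-alanine, 30 min at room temperature, in HEPES pH 7.5 buffer. Pyruvate detected by pyruvate oxidase/HRP/Amplex Red fluorescence after 30 min in the dark; AOA (50uM) as positive control.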
NIH3T3 tox: Cytotoxic Profiling in NIH 3T3 Cell Line of Diverse Libraries Using Quantitative High-Throughput Screening; Potency, µM (doses to about 96.7 µM), hits mostly inhibitors; NIH 3T3 viability, CellTiter-Glo ATP luminescence, 48-72 h; 4.3% of 94,000 active; also: nearly all actives have a fitted effect of over 55% in size
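Viability of NIH 3T3 cells after 48 or 72 hr compound treatment at 37 °C was assessed by CellTiter-Glo, with luminescence imaged following a 10 min room-temperature step.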
Numbers stand for hits; - = inactive; ? = inconclusive; . = no result given; [ ] = remark or other dose. Sampled rows, rich in hits. Any-hit rate of the full collection: about 10%. Unless noted, calls follow the shape of the dose curve; as a rule, active = well fitted curve in the direction sought with a large enough effect; inconclusive = small, poorly fitted or top-dose-only effect, or another doubt; inactive = no such curve, though single readings can be large; an effect the other way counts as inactive or inconclusive.

SMILES	hNpr1 antagonist	FLuc inh	HEK293 tox	GPT2 inhibitor	NIH3T3 tox
NCC(=O)N1Cc2ccccc2CC2(CCN(CC3CCCC3)CC2)C1	.	.	?	-	?
CC1=C[C@@H](CO)[C@H](C(C)C)C[C@H]1Cc1nnc(-c2ccc(N(C)C)cc2)o1	-	?	?	-	89µM
COc1ccc(F)cc1-c1ccc(CN2CCCCC2C(=O)N2CCCN(C(C)=O)CC2)cc1 (centres undefined)	.	.	45µM	.	-
COc1ccc(-c2noc(-c3cccn3CC(=O)N3CCC(C)CC3)n2)cc1F	-	11µM	-	-	?
O=[S+]([O-])(NCC1CN(Cc2ccc3c(c2)CCO3)CC12CN(c1ccccc1)C2)c1ccccc1 (centres undefined)	-	-	?	-	?
CN(C1CCCc2ccccc21)S(C)(=O)=O (centres undefined)	-	-	-	-	-
Cc1nn(-c2ccccn2)c(C)c1[C@@H]1C=C[C@@H](NC(=O)CSCC(=O)O)C1	-	-	-	-	?
Cc1ccc(-n2c(C3CCN(C(=O)c4ccc(C(F)(F)F)cc4)CC3)n[nH]c2=O)cc1	-	-	-	-	?
O=C(Cc1ccccn1)N1CCC(C(=O)N2CCCC2c2nc3ccncc3[nH]2)CC1 (centres undefined)	.	.	-	-	-
CC1=C[C@@H](CNC(=O)c2cnccn2)[C@H](C(C)C)C[C@H]1CC(=O)O	-	-	-	-	-
COc1cccc(-c2cccc(C(=O)N3CCC4(CCCN(C)C4=O)C3)c2)c1 (centres undefined)	-	-	?	-	-
Cc1cc(C(=O)NCCc2noc(-c3cccnc3)n2)nn1C	-	-	-	-	-
Cc1ccc(-c2cccc(CN3CCCC(NC(=O)Cc4ccccc4)C3)c2)cc1Cl (centres undefined)	.	.	-	-	-
O=c1cc(-c2cccnc2)oc2c(-c3ccccc3F)nccc12	-	-	?	-	20µM
O=c1cc(-c2cccnc2)oc2c(NCc3ccccc3)nccc12	-	?	?	?	22µM
O=C(Nc1ccc2ncnc(N3CCCCC3)c2c1)c1c(F)cccc1Cl	-	-	50.1µM	-	?
CC(Cc1ccc2c(c1)OCO2)CN1CCC(CO)(CN2CCCC2)CC1 (centres undefined)	-	-	?	-	39.8µM
COc1ccccc1OC1CCN(Cc2cc3n(n2)CCNC3)CC1	-	-	-	-	-
CC(=O)N1CCC(NC[C@@H]2C=C(C)[C@H](Cc3nc4ccc(C)cc4[nH]3)C[C@H]2C(C)C)CC1	-	-	?	-	?
CC(c1ccc(-c2cc(N3CCN(C)CC3)nc(N)n2)cc1)N1CCOCC1 (centres undefined)	-	-	?	-	-
Cc1cc(Cn2cc3c4c(cccc42)[C@H](CC(C)C)N[C@H](C(=O)O)C3)no1	-	-	-	-	-
COc1ccc(OC)c(NC(=O)CC2=C3CCCCC3N(Cc3ccc(F)cc3)C2=O)c1 (centres undefined)	.	.	?	-	?
COc1ccc(C2Cn3cnc(-c4nc(-c5cccs5)no4)c3CO2)cc1 (centres undefined)	?	25µM	?	-	?
O=C(Nc1ccc(F)cc1)c1nc2sccn2c1-c1cccc(C(F)(F)F)c1	.	.	50µM	-	?
CC(C)N1CCC(OCCCNC(=O)C2Cn3cccc3C(=O)N2C)CC1 (centres undefined)	.	.	-	-	-
SMILES	hNpr1 antagonist	FLuc inh	HEK293 tox	GPT2 inhibitor	NIH3T3 tox
O=C(NCc1ccc(F)c(F)c1)c1ccc2nnc(-c3ccc(F)cc3)n2c1	.	.	?	-	?
N#Cc1cccc(CN(Cc2cccc(C#N)c2)[C@@H]2CO[C@H](CNC(=O)c3ccccc3)[C@H]2O)c1	-	-	79µM	-	?
COc1cccc(CNC(=O)Nc2cccc(-c3ccc(N4CCCCC4)nn3)c2)c1	10µM	0.251µM	31.6µM	-	?
CC(C)(C)c1nnc2ccc(C(=O)NCc3ccccc3)cn12	.	.	-	-	?
COCCNC(=O)C1CCCN(Cc2cccc(-c3cccc(C)c3)c2)C1 (centres undefined)	.	.	?	-	?
O=C(CNC(=O)c1cccc(-c2ccc(C(F)(F)F)cc2)c1)NCc1cccs1	.	.	40µM	-	?
COc1ccccc1-c1cccc(C(=O)N2CCN(C(=O)c3ccc(Cl)cc3)CC2)c1	.	.	?	-	32µM
CSc1ccc(-c2cccc(C(=O)NCCNC(=O)c3ccccc3F)c2)cc1	.	.	?	-	-
O=C1c2cnc(-c3cccnc3)nc2OCCN1Cc1ccccc1	-	-	?	-	-
CC(C)(C)C(=O)N1CCC2(CC1)CCN(Cc1cccs1)c1ccccc1O2	-	-	35µM	-	?
c1ccc(COc2ccccc2CN2CCC3(CCNCC3)C2)cc1	-	-	28µM	-	22µM
O=C(C1CCCC1)N1CC2(CCN(Cc3ccc(Cl)cc3)C2)Cc2ccccc21 (centres undefined)	.	.	?	-	40µM
COc1ccc(-c2cc(-c3cccnc3)c3cncn3c2)cn1	-	-	?	-	?
Cc1cccc(-c2noc([C@@H]3Cc4nc[nH]c4CN3C(=O)c3ccc(F)cc3)n2)c1	-	-	?	-	?
COc1ccccc1Cn1ccn2nc3c(c2c1=O)CCCC3	-	-	45µM	-	?
O=C(Nc1ccc(Br)c(F)c1)c1cnc(-c2ccccc2)nc1-c1ccncc1	?	-	32µM	-	25µM
Cn1ncc2c(C(=O)NC3CCC3)cc(-c3ccc(C(F)(F)F)cc3)nc21	.	.	39.8µM	.	35.5µM
CN1c2cc(C(=O)Nc3ccc(Br)cc3)ccc2C(=O)N2CCCCC21 (centres undefined)	-	32µM	?	-	?
Cc1nc(-c2ccccc2)n(Cc2ccccc2Cl)c(=O)c1CCO	-	-	?	-	45µM
O=C(NCc1ccccc1)c1cn2cc(-c3cccc(C(F)(F)F)c3)sc2n1	.	.	-	-	-
O=C(C1CCCN1c1nccc(Nc2ccccc2F)n1)N1CCN(c2ncccn2)CC1 (centres undefined)	.	.	-	-	-
Cc1ccc(-c2c(C(=O)N3CCOCC3)nc3sccn23)cc1	.	.	-	-	-
CC1=C[C@@H](CNS(=O)(=O)c2ccc(Cl)cc2)[C@H](C(C)C)C[C@H]1CC(=O)N1CCOCC1	?	-	?	?	32µM
CN(CCc1ccccn1)[C@@H]1[C@H](O)[C@H](CO)O[C@@H]1CN(Cc1ccc(F)cc1)Cc1ccc(F)cc1	-	-	35µM	-	50µM
O=C(NCc1ccccc1F)c1cn2cc(-c3ccccc3)sc2n1	.	.	-	-	-
CC(C)NC(=O)c1cc(-c2ccc(S(C)(=O)=O)cc2)c2cnn(C)c2n1	.	.	-	-	?
COc1ccccc1-c1[nH]nc2ncc(-c3ccccc3C)nc12	-	-	50µM	-	50µM
